Screens as filed in PubChem.
Sampled rows, rich in hits. Any-hit rate of the full collection: about 19%.
HT1080-NT tox: qHTS for induction of synthetic lethality in tumor cells producing 2HG: qHTS for the HT-1080-NT fibrosarcoma cell line. HT-1080-NT fibrosarcoma viability, CellTiter-Glo ATP luminescence, 48 h. Potency, µM (highest dose often 46.1 µM), for inactives: top-dose activity, negative = less viability, actives largely listed as cytotoxic. 360,000 tested, 1.6% active. AID 686970, 2013;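 also: NT is the 2HG producing partner of a matched IDH1 knockdown line; potency is read from the fitted curve at half-maximal effect; 0% = DMSO-treated cells and -100% = media-only wells without cells; nearly all actives have a fitted effect of over 55% in size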
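Luminescent CellTiter-Glo readout after 48 hours of compound exposure at 37 degrees C defined viability of HT-1080-NT cells. Activity was normalized to DMSO wells and cell-free media wells; concentration-response curves were fitted and assigned curve classes.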
IL1B secr inh: qHTS for Inhibitors of Inflammasome Signaling: IL-1-beta AlphaLISA Primary Screen; THP-1 LPS/ATP IL-1B secretion, AlphaLISA, 16 h; hits give low values; activity change, % at 57.5 µM; 360,000 tested, 4.7% active; AID 743279, 2014; in the data active = activity change below about -50%; inconclusive = mostly about -30% to -49%
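Secreted IL-1B measured by AlphaLISA bead assay after 16 h compound exposure of THP-1 cells; compounds (final up to 57.5 uM) added 1 h before LPS (250 ng/mL) and ATP (1.25 mM) stimulation; lower signal means less secretion.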
DT40 TDP1 CPT: qHTS for Inhibitors of human tyrosyl-DNA phosphodiesterase 1 (TDP1): qHTS in cells in presence of CPT. chicken DT40 Tdp1-/-;hTDP1 cells + 20 nM CPT, ATP luminescence, 48 h. Potency, µM (top dose mostly 46.2 µM), for inactives: at the top dose activity change, negative = growth inhibition, most hits filed as inhibitors. 420,000 tested, 12% active; also: potency is read from the fitted curve at half-maximal effect; nearly all actives have a fitted effect of over 55% in size
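Chicken DT40 Tdp1-/- cells complemented with human TDP1, 400 cells/well, exposed to compounds plus 20 nM camptothecin for at least 48 h at 37 C; viability read as ATP content by CellTiter-Glo luminescence.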
TDP1 cell noCPT: qHTS for Inhibitors of human tyrosyl-DNA phosphodiesterase 1 (TDP1): qHTS in cells in absence of CPT; DT40 Tdp1-/- hTDP1 cells, no CPT, ATP luminescence, 48 h; Potency, µM (series often up to 46.2 µM), for inactives: top-dose activity change, negative = growth inhibition, hits mostly inhibitors; 420,000 tested, 15% active; AID 686978, 2013; also: potency is read from the fitted curve at half-maximal effect; nearly all actives have a fitted effect of over 55% in size
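Growth kinetics read by CellTiter-Glo luminescence after ≥48 hr at 37 °C. Cells: DT40 Tdp1-/- stably carrying human TDP1, 400 per well, compound exposure in the absence of CPT (DMSO vehicle).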
HT1080 IDH1KD tx: qHTS for induction of synthetic lethality in tumor cells producing 2HG: qHTS for the HT-1080-IDH1KD cell line; HT-1080 IDH1 knockdown viability, ATP luminescence, 48 h; Potency, µM (doses to about 46.1 µM), without a hit: at the top dose activity, negative = toxicity, most hits filed as cytotoxic; 360,000 tested, 2% active; AID 686971, 2013;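 also: potency is read from the fitted curve at half-maximal effect; 0% = DMSO wells and -100% = cell-free medium wells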
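Cytotoxicity counter-line: IDH1KD HT-1080, 48 h, CellTiter-Glo. Curves classed by r2, magnitude and activity.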
* = called active by the depositor; ? = inconclusive; . = not tested or not shown; [ ] = another dose, or the depositor's remark. Unless noted, calls follow the shape of the dose curve; as a rule, active = well fitted curve in the direction sought with a large enough effect; inconclusive = small, poorly fitted or top-dose-only effect, or another doubt; inactive = no such curve, though single readings can be large; an effect the other way counts as inactive or inconclusive. Unless noted, % is scaled to controls: 0 for no effect and ±100 for the full control effect.

SMILES	HT1080-NT tox	IL1B secr inh	DT40 TDP1 CPT	TDP1 cell noCPT	HT1080 IDH1KD tx
Cc1ccc(CNC(=O)C(=O)Nc2nccs2)cc1	0%	15	6%	0%	10%
CN(CCO)C(=O)c1cn(C2CCCN(Cc3ccc4ccccc4c3)C2)nn1 (centres undefined)	.	.	-7%	-20%	.
COCc1c(C(=O)N(C)Cc2ccccc2N2CCCC2)oc2ccccc12	6%	-16	?	23µM*	2%
COc1cccc(CN2CC(C(=O)NCCc3nccs3)CCC2=O)c1 (centres undefined)	-1%	0	-7%	1%	10%
CN(C)c1ccc(C(C(=O)NCC2CCCO2)N(Cc2ccccc2)C(=O)c2snc(C(N)=O)c2N)cc1 (centres undefined)	-19%	-11	10µM*	18µM*	-1%
COc1ccc(C(CNC(=O)c2ccc(NS(=O)(=O)c3ccc(F)cc3)cc2)N2CCOCC2)cc1 (centres undefined)	-3%	-12	-3%	?	2%
COC(=O)C1[C@H]2C(=O)N(Cc3cccs3)C[C@]23C=C[C@H]1O3 (some centres undefined)	12%	-8	11%	-9%	-4%
CN(C(=O)COC(=O)C1CCN(S(=O)(=O)c2c(Cl)cccc2Cl)CC1)C1CCCCC1	9%	-9	?	-21%	-1%
N#C/C(=C\c1cccc([N+](=O)[O-])c1)c1ccccn1	-6%	-88*	-24%	15µM*	-23%
Cc1c(C(=O)Nc2cccc(Cl)c2)oc2ccc(S(=O)(=O)N3CCC4(CC3)OCCO4)cc12	-3%	0	9.2µM*	18µM*	-2%
COC(=O)c1cc(-c2cccs2)nn1-c1ccccc1	0%	9	4%	-14%	2%
COCCOC(=O)c1[nH]c2c(c1C)C(=O)C(C(=O)OC)C(C)C2 (centres undefined)	5%	-5	5%	-2%	-1%
CC(NC(=O)CSc1nc2sc3c(c2c(=O)n1-c1ccccc1)CCCC3)c1ccccc1 (centres undefined)	1%	36	6.5µM*	?	13%
Cc1cc(CNCCN(C)C)c(C)n1-c1cc(S(=O)(=O)N2CCOCC2)ccc1N1CCCC1	-13%	-6	?	16µM*	-20%
CCOc1cc(/C=N/Nc2nc(-c3cccc(S(=O)(=O)N4CCCC4)c3)cs2)ccc1O	-2%	-83*	13µM*	8.2µM*	-3%
COc1ccccc1NC(=O)C(C)OC(=O)C1CC(=O)N(Cc2ccco2)C1 (centres undefined)	-8%	-14	-2%	-12%	-1%
CCN(C(=O)c1cc2c(Cl)nc3ccc(C)cc3c2s1)c1cc(OC)ccc1OC	.	.	?	15µM*	.
COc1ccc(/C=C(\C#N)C(=O)NC(C)c2ccccc2)cc1O (centres undefined)	-30%	-87*	-25%	?	?
Cc1ccc(-c2cc(C(=O)Nc3ccc(S(=O)(=O)N4CC(C)OC(C)C4)cc3)[nH]n2)c(O)c1 (centres undefined)	?	-22	16µM*	?	-12%
COc1cccc(NC(=O)c2oc3ccc(S(=O)(=O)N4CCC5(CC4)OCCO5)cc3c2C)c1	.	.	5.8µM*	5.2µM*	.
CCCOc1ccc(Oc2nc(NCC(C)C)nc(N(C)C)n2)nn1	.	.	?	13µM*	.
CCCCn1cc2c(c1-c1cccc(C)c1)c(=O)n(C)c(=O)n2C	7%	24	?	?	10%
Cc1c(N/C(=N/S(=O)(=O)c2cc([N+](=O)[O-])ccc2Cl)c2ccccc2)c(=O)n(-c2ccccc2)n1C	10%	0	12%	3%	10%
O=C(Nc1nc(-c2cc(F)ccc2F)cs1)C1=COCCO1	-2%	-13	18µM*	?	-10%
O=C1Nc2ccccc2/C1=N\N=C\c1ccc(O)c(O)c1	-22%	-71*	?	?	-17%
SMILES	HT1080-NT tox	IL1B secr inh	DT40 TDP1 CPT	TDP1 cell noCPT	HT1080 IDH1KD tx
Cc1cccc(/C=N\NC(=O)c2ccc(Cl)cc2)c1O	?	118	4.6µM*	?	3.3µM*
CCc1ccc2oc(C(=O)Nc3cccc(C(F)(F)F)c3)cc(=O)c2c1	.	.	-22%	-25%	.
CC(C)(C)c1ccc(Oc2ccc(NC(=O)c3cccs3)cn2)cc1	15µM*	-80*	?	?	12µM*
COc1ccc(C2CC(=O)c3cc(-c4nc(-c5cccc(Cl)c5)cs4)c(=O)[nH]c3C2)cc1 (centres undefined)	.	.	3%	0%	.
O=C(NCCCN1CCOCC1)c1cccc(S(=O)(=O)Nc2cc(Cl)ccc2Cl)c1	-10%	1	1%	1%	-6%
CCc1ccc(CN(C)C(=O)C2=CC=CN3CCS(=O)(=O)N=C23)cc1	19%	-7	-15%	-18%	22%
Cc1ccc(OCc2nc3ccccc3n2C(C)C(=O)Nc2c(C)cccc2C)cc1 (centres undefined)	?	-21	?	18µM*	?
COc1ccc(C(=O)C(C)OC(=O)c2cccc(S(=O)(=O)Nc3cc(Cl)c(OC)cc3OC)c2)cc1 (centres undefined)	-6%	-6	23µM*	21µM*	-19%
O=[N+]([O-])c1ccc(Oc2ccc(F)cc2)c2ccncc12	?	-21	-30%	?	-4%[9.24 µM]
CS(=O)(=O)c1ccc(C(=O)NNC(=O)c2cc(-c3ccccc3)n[nH]2)cc1	1%	1	-3%	-2%	4%
C=CCn1c(Cc2cccs2)nnc1SCC(=O)Nc1cc(OC)cc(OC)c1	-5%	-15	?	16µM*	-1%
Cc1cccc(NC(c2ccccc2C)c2ccc3ccc(C)nc3c2O)n1 (centres undefined)	.	.	?	15µM*	.
CC(C)Cn1c(SC(C)C(=O)Nc2ccc3c(c2)OCCO3)nc2ccccc2c1=O (centres undefined)	-24%	-14	29µM*	?	-26%
COCCCNC(=O)CCCn1c(=O)c2ccccc2n(Cc2cccc([N+](=O)[O-])c2)c1=O	5%	0	-27%	-6%	12%
